# Over roughly 33,000 sequences, “e-score” has its median near -0.037; the highest 2% begin near 0.34. What follows is part of a selection rich in the highest values, with near analogues and random picks from the rest.
# Target: T1, GST-Rok (full length) (Bacillus subtilis subsp. subtilis str. …, UniProt O34857 1-191)
# T1 sequence: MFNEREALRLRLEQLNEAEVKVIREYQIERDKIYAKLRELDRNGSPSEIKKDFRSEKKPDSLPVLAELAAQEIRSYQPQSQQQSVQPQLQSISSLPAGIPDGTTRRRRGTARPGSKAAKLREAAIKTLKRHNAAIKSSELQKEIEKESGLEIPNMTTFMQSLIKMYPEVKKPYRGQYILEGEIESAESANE
# Experiment: protein binding microarray; Rok is a gene silencer of Bacillus subtilis; high values mean tight binding
# Conditions: protein: recombinant; tags: GST (pTH5325, pDEST15-Magic modified); dsDNA, one strand shown
# How it was run: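 Each has a 25-mer constant primer and a 35-mer variable part from a de Bruijn sequence of order 10, covering every non-palindromic 8-mer at least 32 times (palindromic 16). Preference for each 8-mer is given as a rank-based, unitless enrichment score (E-score). Its range runs from 0.5 (most favored) to −0.5 (most disfavored).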
row,Sequence,binding signal
1,CAATTATG,0.175 E-score
2,ACCTACAT,0.271 E-score
3,AGTAGCTA,0.386 E-score
4,ATACTCTC,-0.0829 E-score
5,CACTACTA,0.354 E-score
6,GCTATCAA,0.164 E-score
7,TAGCCCAA,-0.0264 E-score
8,TAACTAGA,0.224 E-score
9,AAATAGCG,0.0843 E-score
10,GATTTGTA,0.249 E-score
11,GGTAGCAA,0.241 E-score
12,ACAAGCCT,-0.083 E-score
13,AGTTCTAT,0.213 E-score
14,GAAGCTAC,0.323 E-score
15,AGCGCTGG,-0.124 E-score
16,ACTCGGTA,0.363 E-score
17,AAACATTT,0.0971 E-score
18,GAGTACTA,0.13 E-score
19,ATCTCTAG,-0.00242 E-score
20,CCCGGTAG,-0.134 E-score
21,GTGTATAA,0.246 E-score
22,AAACTACG,0.377 E-score

row,Sequence,binding signal
1,CAATAGAC,0.089 E-score
2,CAAAACTA,0.383 E-score
3,ATATAGCA,0.213 E-score
4,ATATAGAG,0.208 E-score
5,CAAGTCAA,0.171 E-score
6,GAATTCTC,-0.0203 E-score
7,CTAATGTA,0.184 E-score
8,CATTTTAC,0.349 E-score
9,AACTAAAC,0.138 E-score
10,CCAAAAAG,-0.177 E-score
11,TATAACGA,0.245 E-score
12,CATGCTGA,-0.132 E-score
13,AAATATAT,0.429 E-score
14,TCCGTAGA,0.118 E-score
15,AGTACAAA,0.343 E-score
16,GTAAATTA,0.383 E-score
17,ATGTACAG,0.3 E-score
18,AGTTAGGG,-0.0305 E-score
19,ATAGAGAG,-0.0418 E-score
20,AGTTACCC,0.179 E-score
21,CTAATAGA,0.0426 E-score
22,CTAGTAGC,0.251 E-score

row,Sequence,binding signal
1,AAAAACTC,0.0197 E-score
2,AAAGTACG,0.22 E-score
3,AGTCAGCC,-0.00495 E-score
4,ATGGACAT,0.0858 E-score
5,CGGAATTA,0.239 E-score
6,AGCAGAGA,-0.129 E-score
7,AGTAGTGC,0.0725 E-score
8,CAATTGTC,-0.0649 E-score
9,TATATGGA,0.343 E-score
10,GGGTAATA,0.234 E-score
11,AATCTTCG,0.0665 E-score
12,CTAAATAA,0.251 E-score
13,ACTATTGA,0.288 E-score
14,ATATAGCC,-0.000533 E-score
15,CAAATTTA,0.168 E-score
16,ATTATTAC,0.382 E-score
17,CTTTACGA,0.0116 E-score
18,CACAACCG,0.019 E-score
19,CTTATATC,0.141 E-score
20,GGAATCTA,0.363 E-score
21,ATATACCA,0.411 E-score
22,AACTAAAA,0.345 E-score

row,Sequence,binding signal
1,AACTTCTA,0.296 E-score
2,ATAACTTA,0.265 E-score
3,ACTAGCGG,0.188 E-score
4,ACGTTGGA,-0.0982 E-score
5,ATTTACTA,0.459 E-score
6,CTAGTTAA,0.349 E-score
7,ATAATATA,0.453 E-score
8,AGATATTA,0.404 E-score
9,AATTACCG,0.32 E-score
10,ATTTACTG,0.287 E-score
11,CTAGAGAA,0.193 E-score
12,ATAATACA,0.237 E-score
13,TCACTACA,0.0227 E-score
14,AAACTAAT,0.332 E-score
15,AATAGATA,0.262 E-score
16,AGATAGAT,0.386 E-score
17,CGCATCGC,-0.115 E-score
18,CGTGCCTA,-0.0621 E-score
19,GATCTATA,0.307 E-score
20,ATTTGGCC,-0.00123 E-score
